From PubChem BioAssay
The list is not random: actives were taken first. Their share in the collection is about 1.8%.
Yp Topo-I inh = Y. pestis Topo-I inhibition via cleavage products | actives 0.064% (n = 360,000) | Y. pestis Topo-I cleavage product accumulation, plate reader | AID 504884 | activity, % at 10 µM; in the data active = activity above about 50%, passing the limit was not always enough
Vc quorum ag = induces V. cholerae light production without autoinducers | V. cholerae BH1578 lux reporter, luminescence, 6 h | activation, % at 18.7 µM | actives 0.16% (n = 350,000) | AID 588436; in the data active = activation mostly above about 9.7%, no sharp cut-off
PrPC surface inh = reduces human prion protein on the cell surface | P04156 | actives 0.43% (n = 370,000) | inhibition, % at 13.8 µM | cell surface PrPC, TR-FRET read-out | AID 720596; in the data active = inhibition above about 24%; also: 0% = median of the test wells and 100% = reference compound wells
DUSP3 inh = blocks human VHR1 dual specificity phosphatase | P51452 | recombinant VHR phosphatase, pNPP absorbance | inhibition, % at 13.3 µM | actives 0.52% (n = 290,000) | AID 1654; in the data active = inhibition above about 50%
CCHF vOTU inh = CCHFV vOTU protease inhibition. actives 0.55% (n = 370,000). inhibition, % at 11.5 µM. Pep-AMC fluorescence; in the data active = inhibition above about 30%; also: 0% = vehicle wells with enzyme and 100% = no enzyme wells
MazF activator = increases E. coli MazEF RNase cleavage of RNA. FAM/BHQ RNA-DNA oligo cleavage fluorescence, 5 h. activation, % at 20 µM. AID 504720. actives 0.32% (n = 350,000). P0AE70; in the data active = activation above about 50%
PrPC TRFRET cf = confirmation of inhibitors of cell surface human prion protein; shares compounds with PrPC surface inh; cell surface PrPC level, TR-FRET; inhibition, % at 13.8 µM; actives 65% (n = 1,500); AID 743200; in the data active = inhibition above about 25%
LD9 cytotox = counter-screen for PrPc inhibitors: cytotoxicity in LD9 cells. actives 29% (n = 1,500). luminescence viability. shares compounds with PrPC surface inh. inhibition, % at 13.8 µM; in the data active = inhibition above about 9.5%
Numbers without * were called inactive; i = inactive; . = no result shown.

SMILES | Yp Topo-I inh | Vc quorum ag | PrPC surface inh | DUSP3 inh | CCHF vOTU inh | MazF activator | PrPC TRFRET cf | LD9 cytotox
CCCC(C)C(=O)NC1CCCCN(Cc2ccccc2C)C1=O (centres undefined) | . | . | 2.6 | . | -5.9 | . | . | .
CNC(=O)c1c2c(nc3ccc(Br)cc13)CCCC2 | 14.5 | 0.2 | 25.2* | 16.7 | -2.6 | 3.8 | 35.1* | -4.1
CCN(CC)C(=O)CC[C@H]1CC[C@]2(CCCN(c3ccccc3)C2)O1 | . | . | -4.2 | . | 7.9 | . | . | .
Cc1ccc2c(c1)[C@H]1[C@H](CO2)[C@H](c2ccccc2)[C@]2(C)C(=O)Nc3cc(F)c(F)cc3C(=O)N12 | 12.1 | -0.2 | 29.1* | . | 10.6 | 1.4 | 18.7 | -6.0
CCN(CC)c1ccc(C(=C2C=CC(=[N+](CC)CC)C=C2)c2ccccc2)cc1 | -8.5 | -1.0 | 84.6* | . | 12.7 | 21.6 | 89.7* | 98.8*
Cn1c(=O)oc2cc(S(=O)(=O)Nc3ccccc3O)ccc21 | 0.2 | -0.3 | 5.9 | 20.5 | 11.5 | -16.0 | . | .
Cc1ccc(Nc2c(-c3ccccn3)nc3cccc(C)n23)cc1 | 15.2 | i | 29.9* | 49.9 | 14.0 | -1.6 | 18.5 | 40.2*
C/C(N)=C(/C#N)C(=O)CSc1nc2ccccc2c(=O)n1Cc1ccc(C)cc1 | 14.1 | -0.6 | 27.1* | 7.6 | 8.7 | -7.8 | 7.4 | -1.9
Cc1nc(NC(=O)CSc2nnc(C3CC3)n2C)sc1C | -4.4 | i | -3.6 | 27.7 | -18.2 | -9.4 | . | .
CCOc1cc(C2Nc3ccccc3C(=O)N2c2ccccc2)c(Br)cc1OCC(=O)O (centres undefined) | 4.1 | -0.2 | 93.2* | -20.2 | -93.1 | 5.5 | 63.3* | -3.6
O=C(Nc1c(-c2ccccc2)[nH][nH]c1=O)c1ccccc1 | . | . | -1.8 | . | 24.3 | . | . | .
CC(=O)N1CCCc2cc(S(=O)(=O)N3CCCC(C(=O)N4CCN(c5cc(C)ccc5C)CC4)C3)ccc21 (centres undefined) | 24.1 | -0.2 | 25.2* | 12.8 | 10.1 | -4.0 | 20.9 | 9.3*
Cc1ccc(C2C(C#N)=C(N)SC(N)=C2C#N)cc1 | -9.9 | -0.3 | 90.8* | 29.5 | 2.8 | -493.9 | 86.5* | 0.6
CCSc1nc(N)c2c3c(sc2n1)CCC3 | -6.8 | i | 25.0* | 1.9 | 0.6 | 3.4 | 39.1* | -3.4
COc1cc(OC)cc(-c2c(C#Cc3ccsc3)c3cc(-c4ccc5c(c4)OCCO5)ccc3n2C)c1 | -12.4 | -1.1 | 10.3 | . | 1.4 | -4.7 | . | .
COc1ccc(/C=C2\SC(=S)N(CCCC(=O)Nc3cccc(C(=O)O)c3)C2=O)cc1OC | 18.1 | i | -0.4 | 5.4 | -15.5 | -20.5 | . | .
CCCNC(=O)c1nnsc1S(=O)c1ccc(Cl)cc1 (centres undefined) | 13.5 | -0.2 | 90.9* | 3.1 | 15.2 | 6.6 | 15.5 | 95.2*
COc1cccc(/C=C2\CC3(OC(=O)C4CCCCC4)CCCN2C3)c1 (centres undefined) | . | . | -5.0 | . | 10.8 | . | . | .
Cc1ccc(C2(c3ccccc3)NC(=O)N(CC(=O)N(C)C3CCS(=O)(=O)C3)C2=O)cc1C (centres undefined) | 18.9 | i | 11.2 | . | 1.8 | 1.1 | . | .
CCOC(=O)CNC(=O)CSc1nc2c(C)cccc2cc1CC | 3.0 | -0.5 | 71.3* | 22.5 | 5.0 | -9.4 | 107.4* | -2.1
CC(/C=N/Nc1nnc2c(n1)[nH]c1ccccc12)=C\c1ccco1 | -1.7 | 1.0 | . | 15.2 | . | 12.2 | . | .
CCOC(=O)c1sc(C)c2c1NC(C)(c1cccs1)NC2=O (centres undefined) | 2.8 | -1.2 | 35.7* | 13.2 | -21.8 | -6.3 | 33.7* | -4.6
CC(C)C[C@@H](CN1CCC[C@H]1CN1C(=O)C(=O)NC[C@@H]1Cc1ccccc1)N1C[C@H](Cc2ccc(O)cc2)N(CC2CCCCCC2)C(=O)C1=O | . | . | 26.1* | . | 25.7 | . | 23.9 | 1.4
Cc1ccccc1Cn1cc(NC(=O)c2cc(-c3ccco3)on2)cn1 | -8.6 | i | 29.6* | -9.8 | -5.0 | -13.1 | 15.8 | 5.1
NC(=O)c1sc(=S)n(-c2ccc(Br)cc2)c1N | -5.3 | -0.2 | -23.2 | -16.1 | 6.0 | 1.7 | . | .
Cc1cc(C)c2nc(SCC(=O)NNC(=O)c3ccco3)c(C)cc2c1 | 11.7 | 0.1 | 43.5* | 40.0 | 9.4 | -5.4 | 44.7* | -2.1
CCc1ccc(NC(=O)C2CCCN(S(=O)(=O)c3ccc4c(c3)CCCN4C(C)=O)C2)cc1 (centres undefined) | 28.2 | -1.7 | 24.6* | -5.9 | -10.9 | -2.9 | 37.1* | 9.0
COc1ccc(C2C(C(=O)N3CCCCC3C)CC(=O)N2c2ccc(OC)cc2)cc1 (centres undefined) | . | . | 2.3 | . | -6.5 | . | . | .
